# In PubChem BioAssay (NCI):
# Compounds without any hit were thinned out: in the full panel of roughly 83,000, 20% have a hit.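 Cell lines were cultured in 96-well plates, exposed to a single compound concentration, and assessed for percent growth 48 hours later.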 Values without a mark were called inactive. Activity calls are given as the source filed them. How the source made its calls: active means growth percent below 10; inactive means the rest.
# System: LOX IMVI melanoma
# Test: NCI-60 one-dose screen, 48 h (100 = growth as untreated, 0 = no growth, -100 = all killed)
# Settings: 10 µM unless noted
row,SMILES,growth
1,CN1CCN(c2ccc3c(c2)nc(NNC(=O)c2cnccn2)c2cccn23)CC1,10.3%
2,Cc1cc(C)c(-c2c(O)c(Br)c(-c3c(C)cc(C)c(Br)c3C)c(O)c2Br)c(C)c1Br,-26% (active)
3,CCCCCCCCCCCCCCCCCCOc1ccccc1CC(=O)NCC[N+]1(C)CCOCC1,55.5%
4,O=C(/C=C/c1cccc(Cl)c1)c1cccc(OCCCCOc2cccc(C(=O)/C=C/c3cccc(Cl)c3)c2)c1,30.5%
5,Cc1ccc(-c2nc(C#N)c(S(=O)(=O)NCCO)o2)cc1,46.4%
6,NC(=O)c1ccc(NC(=O)c2oc3ccccc3c2-c2cnn(-c3ccccc3)c2)cc1,-22.6% [50 µM] (active)
7,O=C(CBr)CN1C(=O)c2ccccc2C1=O,94.7%
8,CCN(CC)c1ccc(/C=C\c2cc(C)c3cc(C)ccc3n2)cc1,18.1%
9,C=CCN=C(N)SCCCCCCSC(N)=NCC=C,93.1%
10,Clc1nn2c(Cn3cnc4c(NCc5ccccc5)ncnc43)nnc2c2ccccc12,31.3%
11,CCOC(=O)c1ccc2c(c1)c1c(C)c3ccncc3c(C)c1n2C,-19.1% (active)
12,CCCCCCCCn1ccc2cc(NC(=O)Cn3cc(CN4CCCCCC4)nn3)ccc21,-90.8% (active)
13,N#CC(C#N)N=Nc1ccc(Cl)cc1Cl,94.8%
14,Brc1ccc(-c2cnc3nonc3n2)cc1,38%
15,COc1cccc(C(=O)OCC(O)C(=O)NC23CC4CC(CC(C4)C2)C3)c1 (configuration not stated),95.4%
16,O=C(Nc1cccc(NC(=O)C2CCCCC2)c1)c1ccccn1,90.6%
17,Cc1cc(C)cc(Nc2ccc([N+](=O)[O-])c(NCCN3CCOCC3)n2)c1,15.7%
18,O=C(Nc1cccnc1Nc1ccc(Cl)cc1)c1cn(Cc2ccc(F)cc2)nn1,104%
19,Cn1c(=O)c2c(c3ccccc31)OC(N)=C(C#N)C21C(=O)c2ccccc2C1=O,97.5%
20,COc1cccc(/C=C2\COc3ccc(O)cc3C2=O)c1,18.7%
21,CCc1cccc(Sc2cc(C(=O)N3Cc4ccc(OCCN(C)C)cc4C3)ccc2O)c1,46.7%
22,C=C(CN1CC=CCC1)[C@@H]1CC[C@]2(CO)CC[C@]3(C)[C@H](CC[C@@H]4[C@@]5(C)CC[C@H](O)C(C)(C)[C@@H]5CC[C@]43C)[C@@H]12,99.8%
23,COc1ccc(/C(C)=C(\c2ccc(Cl)cc2)c2ccc(OCCN3CCCC3)cc2)cc1,-46.5% (active)
24,CC/C(Cc1ccccc1)=C(\c1ccc(OCCN2CCCCCC2)cc1)c1ccc(OC(=O)NCc2ccccc2)cc1,4.35% (active)
25,N=c1sc(Cc2cc(Cl)ccc2Cl)cn1CC(=O)c1ccccc1,25.1%
26,Cc1cc(C(=O)Nc2cc(Nc3ncccc3-c3ncnc4nc[nH]c34)ccc2F)cc(C(F)(F)F)c1,1.22% (active)
27,C[C@@H]1O[C@@H](O[C@@H]2C[C@H](c3ccc4c(c3O)C(=O)C3=C(C4=O)[C@@]4(O)C(=O)C[C@](C)(O)C[C@@]4(O)C=C3)O[C@H](C)[C@H]2O)C[C@H](O)[C@@H]1O,91%

# System: SK-MEL-28 melanoma
# Test: as above
# Settings: 10 µM unless noted
row,SMILES,growth
1,OC(c1ccccc1)(c1ccccc1)c1ccccc1-c1ccccc1,109%
2,Clc1ccc(-c2nc(-c3c[nH]c4ncccc34)cs2)cc1,94% [100 µM]
3,CC(=O)c1cc(-c2ccccc2N)n(-c2ccc3c(c2)OCO3)c1C,52.4%
4,CC1O[C@@H]2C[C@@](O)([C@H]1O)n1c3ccccc3c3c4c(c5c6ccccc6n2c5c31)C(=O)NC4=O (some centres not stated),69.1%
5,COC(=O)/C(CCC=C(C)C)=C1\[C@@H](OC(C)=O)C[C@@]2(C)[C@H]1CC(=O)[C@H]1[C@@]3(C)CCC(N4CCCC4)[C@@H](C)[C@@H]3CC[C@@]12C (some centres not stated),93.6%
6,CN(C)c1ccc(/C=C2/C=C(c3ccccc3)OC2=O)cc1,105%
7,COc1cc(-c2nc3occn3c2-c2ccnc(NCCCNS(=O)(=O)c3ccccc3)n2)ccc1F,38%
8,O=C(Nc1ccccc1)c1sc(-c2ccccc2)cc1O,84.4%
9,CCOC(=O)c1c2c(n3c1NCC3)-c1ccccc1C2=O,103%
10,C/C(=N\Nc1nc(C)cs1)c1cc2ccccc2o1,110%
11,CCOC(=O)C1=C(c2ccccc2)N=c2s/c(=C/c3ccc(Br)cc3)c(=O)n2C1c1ccc(O)cc1 (configuration not stated),92.5%
12,COc1ccc(C2CC(c3ccc(Nc4nc(Nc5ccc(F)cc5)nc(Nc5ccc(F)cc5)n4)cc3)=NN2C(C)=O)cc1 (configuration not stated),110%
13,c1ccc2cc(Cn3c[n+](Cc4ccc5ccccc5c4)c4ccccc43)ccc2c1,-28.9% (active)
14,CN1CCN(c2ccc3c(c2)nc(NNC(=O)c2cnccn2)c2cccn23)CC1,24.8%
15,Cc1cc(C)c(-c2c(O)c(Br)c(-c3c(C)cc(C)c(Br)c3C)c(O)c2Br)c(C)c1Br,49.1%
16,CCCCCCCCCCCCCCCCCCOc1ccccc1CC(=O)NCC[N+]1(C)CCOCC1,74.7%
17,O=C(/C=C/c1cccc(Cl)c1)c1cccc(OCCCCOc2cccc(C(=O)/C=C/c3cccc(Cl)c3)c2)c1,99.2%
18,Cc1ccc(-c2nc(C#N)c(S(=O)(=O)NCCO)o2)cc1,70.7%
19,NC(=O)c1ccc(NC(=O)c2oc3ccccc3c2-c2cnn(-c3ccccc3)c2)cc1,25.6% [50 µM]
20,O=C(CBr)CN1C(=O)c2ccccc2C1=O,101%

row,SMILES,growth
1,CCN(CC)c1ccc(/C=C\c2cc(C)c3cc(C)ccc3n2)cc1,50.7%
2,C=CCN=C(N)SCCCCCCSC(N)=NCC=C,103%
3,Clc1nn2c(Cn3cnc4c(NCc5ccccc5)ncnc43)nnc2c2ccccc12,46%
4,CCOC(=O)c1ccc2c(c1)c1c(C)c3ccncc3c(C)c1n2C,-28.3% (active)
5,CCCCCCCCn1ccc2cc(NC(=O)Cn3cc(CN4CCCCCC4)nn3)ccc21,-86.1% (active)
6,N#CC(C#N)N=Nc1ccc(Cl)cc1Cl,70.3%
7,Brc1ccc(-c2cnc3nonc3n2)cc1,104%
8,COc1cccc(C(=O)OCC(O)C(=O)NC23CC4CC(CC(C4)C2)C3)c1 (configuration not stated),104%
9,O=C(Nc1cccc(NC(=O)C2CCCCC2)c1)c1ccccn1,103%
10,Cc1cc(C)cc(Nc2ccc([N+](=O)[O-])c(NCCN3CCOCC3)n2)c1,60.9%
11,O=C(Nc1cccnc1Nc1ccc(Cl)cc1)c1cn(Cc2ccc(F)cc2)nn1,115%
12,Cn1c(=O)c2c(c3ccccc31)OC(N)=C(C#N)C21C(=O)c2ccccc2C1=O,104%
13,COc1cccc(/C=C2\COc3ccc(O)cc3C2=O)c1,108%
14,CCc1cccc(Sc2cc(C(=O)N3Cc4ccc(OCCN(C)C)cc4C3)ccc2O)c1,90.8%
15,C=C(CN1CC=CCC1)[C@@H]1CC[C@]2(CO)CC[C@]3(C)[C@H](CC[C@@H]4[C@@]5(C)CC[C@H](O)C(C)(C)[C@@H]5CC[C@]43C)[C@@H]12,101%
16,COc1ccc(/C(C)=C(\c2ccc(Cl)cc2)c2ccc(OCCN3CCCC3)cc2)cc1,-16.8% (active)
17,CC/C(Cc1ccccc1)=C(\c1ccc(OCCN2CCCCCC2)cc1)c1ccc(OC(=O)NCc2ccccc2)cc1,87.2%
18,N=c1sc(Cc2cc(Cl)ccc2Cl)cn1CC(=O)c1ccccc1,58.5%
19,Cc1cc(C(=O)Nc2cc(Nc3ncccc3-c3ncnc4nc[nH]c34)ccc2F)cc(C(F)(F)F)c1,10.3%
20,C[C@@H]1O[C@@H](O[C@@H]2C[C@H](c3ccc4c(c3O)C(=O)C3=C(C4=O)[C@@]4(O)C(=O)C[C@](C)(O)C[C@@]4(O)C=C3)O[C@H](C)[C@H]2O)C[C@H](O)[C@@H]1O,113%
